± gives the uncertainty stated by the source.
What was measured:
HEK293T-Rex XBP1-RLuc = assay: XBP1-RLuc splicing reporter activation, triplicate, relative to 500 nM thapsigargin (% of thapsigargin); higher = stronger IRE1/XBP1s reporter activation; conditions: 6.8 µM; 18 h; screen: confirmation
Experimental: (§1)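 HEK293T-Rex cells stably expressing the ERSE-firefly luciferase (BiP promoter, ATF6-preferring) or XBP1-splicing Renilla luciferase (IRE1/XBP1s) reporter, 1536-well plates, compound at 6.8 µM for 18 hr at 37 °C; luminescence read […] and expressed as % activation = 100*(compound - median DMSO)/(median 500 nM thapsigargin - median DMSO). Primary screen was single-pass; confirmation screen in triplicate (mean ± SD).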

HEK293T-Rex ERSE-FLuc = assay: ERSE-FLuc reporter activation, triplicate confirmation, relative to 500 nM thapsigargin (% of thapsigargin); higher = stronger ATF6/ERSE reporter activation; conditions: 6.8 µM; 18 h; screen: confirmation
Experimental: as §1

Row | Compound | XBP1-RLuc splicing reporter activation (HEK293T-Rex XBP1-RLuc) | ERSE-FLuc reporter activation (HEK293T-Rex ERSE-FLuc)
1 | c1ccc2cc(-c3cnnc(N4CCOCC4)n3)ccc2c1 | 1.22 ± 0.96 | 
2 | COc1cccc(-c2cc(C(=O)Nc3cc(C)ccc3O)on2)c1 | 12.2 ± 1.9 | 34.2 ± 8.4
3 | O=C(NCCCn1ccnc1)c1cc(-c2cccs2)on1 | 7.54 ± 0.78 | 42.5 ± 6.9
4 | COc1ccc(C2=Nn3c(nnc3-c3ccc(OC)cc3)SC2)cc1 | 10.4 ± 1.3 | 30.7 ± 4.3
5 | Cc1ccc(O)c(-c2cc(-c3ccc(F)cc3)n[nH]2)c1 | 3.17 ± 2.6 | 25.5 ± 7.2
6 | C/C(=N\NC(=O)c1n[nH]c2c1CCCC2)c1ccc(Br)cc1 | 2.87 ± 0.99 | 27.2 ± 1.9
7 | Cc1ccc(O)c(N/C=C/C(=O)c2ccc(F)cc2)c1 | 10.3 ± 7.9 | 140 ± 17
8 | Cc1ccc(O)c(NC(=O)c2cc(C3CC3)on2)c1 | 13.9 ± 2.1 | 59.4 ± 7.7
9 | CCOC(=O)c1sc(NC(=O)c2cccc3ccccc23)nc1C | 2.85 ± 0.37 | 27.3 ± 2.2
10 | Cc1cc(C)nc(/N=C(\N)Nc2ccc(OCc3ccc(Cl)cc3)cc2)n1 | 81.2 ± 5.9 | 59.7 ± 14
11 | N#CC1=C(N)Oc2c(ccc3ccccc23)C1c1ccccc1 (stereo not drawn) | 14.2 ± 1.1 | 27.3 ± 3.3
12 | CCN1C(=O)/C(=C\c2ccc(O)cc2O)SC1=S | 13.6 ± 1.7 | 36.3 ± 8.3
13 | Cc1nc(-c2coc3c(O)c(O)ccc3c2=O)cs1 | 7.82 ± 0.28 | 25.2 ± 4.1
14 | N#C/C(=C\c1ccc(O)c(O)c1)C(=O)Nc1ccccc1 | 13.3 ± 0.68 | 29.5 ± 5.4
15 | Oc1ccc(/C=N/Nc2cccc3cccnc23)c(O)c1 | 26 ± 1.3 | 40.8 ± 12
16 | O=C1NC(=Nc2ccccc2)S/C1=C/c1ccc(O)c(O)c1 | 20.9 ± 2.1 | 38.4 ± 10
17 | O=C1/C(=C/c2ccc(O)c(O)c2)SC(=S)N1c1ccc(O)cc1 | 14.6 ± 1.1 | 30.5 ± 8.2

From the supplement of paper PMC4954754
